According to PubChem BioAssay AID430 (Sanford-Burnham Center for Chemical Genomics, 2006):
Out of some 63,000 compounds screened, about 1,100 (1.7%) were called active. Shown is part of a subset that was picked to be rich in actives. Potency and affinity values are given separately. A number with no mark means an inactive call. Rule as the data show it: active = cytotoxicity above about 50%; inactive = the rest.

Assay: HPDE-C7 pancreatic duct cell viability loss – fluorescence, HTS (AID 430);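 also: cells exposed to compound for 48 hours before viability readout; 0% = vehicle and 100% = reference cytotoxic drug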
Conditions: HPDE-C7 pancreatic duct cells viability, at 10 µM, stronger effect = higher value
For `Cc1ccc(C(=O)c2coc3ccc(O)c(CN4CCN(C)CC4)c23)cc1`, the cytotoxicity was -5.9%.
`COc1ccccc1-c1cc(C(F)(F)F)nc(S(=O)(=O)CCCC(=O)Nc2cc(C)on2)n1` gave a cytotoxicity of 38.2%.
For `Cc1nc(NC(=O)c2ccco2)sc1C(=O)Nc1ccc(Br)cc1`, the cytotoxicity was 65.7% (active).
Molecule `O=C(c1ccc(CS(=O)(=O)Cc2ccc(Cl)cc2)o1)N1CCCC1` has a cytotoxicity of 7.7%.
With `O=c1oc2cc(O)ccc2c2oc3cc(O)ccc3c12` the cytotoxicity was 9.7%.
`CCN(CC)c1ccc(/C=N/n2nnnc2N)c(O)c1` gave a cytotoxicity of -2.7%.
For `CCOc1cc(Br)c(C(=O)O)cc1OCC`, the cytotoxicity was -2.5%.
Work on `Nc1c(C(=O)NC2CCCC2)c2nc3ccccc3nc2n1N` yielded a cytotoxicity of 11.6%.
Work on `CNc1oc(-c2ccccc2Cl)nc1C#N` yielded a cytotoxicity of -3.8%.
With `Cc1nnc(SCc2ccc(F)cc2)s1` the cytotoxicity was 105% (active).
Work on `CCc1c(C)nc2ncnn2c1N1CCC(C(=O)N2CCN(c3ccc(F)cc3)CC2)CC1` yielded a cytotoxicity of -1.9%.
For `COc1cc(-c2nnc3sc(-c4ccncc4)nn23)cc(OC)c1OC`, the cytotoxicity was -12.2%.
In the case of `COc1ccc(C2c3c(oc4c(C)cc(C)cc4c3=O)C(=O)N2Cc2cccnc2)cc1OC` (configuration not stated), the cytotoxicity is reported as 43.3%.
`O=C(CCN1Cc2ccccc2C1)c1ccc2c(c1)OCCO2` gave a cytotoxicity of -7.3%.
With `CCCCc1ccc(NC(=O)CSC2=C(C#N)C(c3ccco3)C3=C(CCCC3=O)N2)cc1` (configuration not stated) the cytotoxicity was 72.2% (active).
For `CCCCN(CC)S(=O)(=O)c1ccc(C(=O)Nc2nnc(-c3ccccc3Cl)o2)cc1`, the cytotoxicity was 59.8% (active).
With `CCC(c1nnnn1C1CCCC1)N(Cc1cccs1)Cc1cc2cc(C)ccc2[nH]c1=O` (configuration not stated) the cytotoxicity was 56.4% (active).
In the case of `N#Cc1c(NCCO)nc(NCc2ccccc2)c2c1CCN(Cc1ccccc1)C2`, the cytotoxicity is reported as 34.2%.
Molecule `O=C(CC1COc2ccccc2O1)NC1CCCCC1` (configuration not stated) has a cytotoxicity of -3.9%.
`Cc1cc(C(=O)N2CCN(S(C)(=O)=O)CC2)sc1-c1ccccc1` gave a cytotoxicity of -3%.
Work on `COC(=O)c1ccc(NC(=O)CCN2CCN(c3ccccc3)CC2)cc1` yielded a cytotoxicity of 37.6%.
Work on `Cn1nnnc1Sc1ncnc2scc(-c3ccccc3)c12` yielded a cytotoxicity of 2.6%.
With `O=C(CSc1nnc(-c2c[nH]c3ccccc23)o1)N(Cc1ccccc1)c1ccc(F)cc1` the cytotoxicity was 53.6% (active).
In the case of `COc1ccc(C(N)=O)cc1N`, the cytotoxicity is reported as -18.1%.
For `O=S(=O)(c1ccc2ccccc2c1)N1CCCCC1`, the cytotoxicity was -5.5%.
`CCN(CC)CCOc1nc(C)nc2c1oc1ccccc12` showed a cytotoxicity of -0.5%.
Molecule `O=C(Nc1nnc(-c2cccs2)o1)c1ccco1` has a cytotoxicity of -23%.
Work on `CCn1c(SCC(=O)Nc2ccc3c(c2)c2ccccc2n3CC)nnc1-c1ccco1` yielded a cytotoxicity of 49%.
Molecule `COc1ccc(-c2nnc(SCC(=O)NC(C)c3ccccc3)o2)cc1OC` (configuration not stated) has a cytotoxicity of -26.2%.
`Cc1ccccc1-n1c(C)nnc1SCC(=O)N1CC(=O)Nc2ccccc21` showed a cytotoxicity of 4.2%.
In the case of `CCOc1ccc(S(=O)(=O)n2cnc3cc(C)c(C)cc32)cc1`, the cytotoxicity is reported as 8.7%.
In the case of `O=C1N2CN(C(c3ccccc3)c3ccccc3)CN=C2SC1(CO)CO`, the cytotoxicity is reported as -13.8%.
`NC(=O)c1cc2ccc(O)cc2oc1=NCc1ccccc1` showed a cytotoxicity of -0.1%.
In the case of `CC12CC(NC(=O)N1c1cccc(C(=O)NCc3ccc4c(c3)OCO4)c1)c1cc(Cl)ccc1O2` (configuration not stated), the cytotoxicity is reported as 27.3%.
With `S=c1[nH]nc(Cc2c[nH]c3ccccc23)o1` the cytotoxicity was -0.8%.
`CCC(=O)Nc1cc(NC(=O)CSc2ncc(-c3ccc(F)cc3)n2Cc2ccco2)ccc1C` gave a cytotoxicity of 3.8%.
For `COc1ccc(C(CNC(=O)Cn2[nH]c(=O)c3ccccc3c2=O)N2CCCC2)cc1` (configuration not stated), the cytotoxicity was 1.8%.
In the case of `Cc1[nH]nc2c1C(Cc1ccccc1)C(C#N)=C(N)O2` (configuration not stated), the cytotoxicity is reported as -12.3%.
In the case of `CC(C)c1nnc(NC(=O)CCS(=O)(=O)c2nc(-c3cccs3)cc(C(F)(F)F)n2)s1`, the cytotoxicity is reported as 87% (active).
`O=C(O)CCN1C(=O)C(=C2CCCCCC2)SC1=S` gave a cytotoxicity of -8.4%.
`CC1CCCN(C(=O)CSc2nnc(-c3cccnc3)n2C2CCCCC2)C1` (configuration not stated) showed a cytotoxicity of -23.2%.
With `CS(=O)(=O)N1CCC(C(=O)N2CCC(Cc3ccccc3)CC2)CC1` the cytotoxicity was 1.2%.
In the case of `COc1cccc(CN(Cc2cccnc2)S(=O)(=O)c2ccc(-n3cnnn3)c(C)c2)c1`, the cytotoxicity is reported as 4.5%.
Molecule `Oc1ccc2cccnc2c1` has a cytotoxicity of -7.4%.
For `Cn1c(=O)[nH]c(=O)c2c1nc(CN1CCN(c3cccc(Cl)c3)CC1)n2Cc1ccccc1Cl`, the cytotoxicity was -3.5%.
With `Cc1cc(C(C)(C)C)oc1C(=O)N1CCN(C(=O)c2oc(C(C)(C)C)cc2C)CC1` the cytotoxicity was 4%.
For `CC(C)C(=O)Nc1cccc(NC(=O)c2cccnc2)c1`, the cytotoxicity was -3.2%.
`COc1ccc(-c2oc3ncn(CCN4CCOCC4)c(=N)c3c2-c2ccc(OC)cc2)cc1` showed a cytotoxicity of 16%.
With `CCOC(=O)c1cnn(-c2ncnc3c2oc2ccccc23)c1N` the cytotoxicity was -2.5%.
`OC(COCC1COc2ccccc2O1)CN1CCN(c2ccccn2)CC1` (configuration not stated) gave a cytotoxicity of 6.2%.
`O=S(=O)(N1CCCCC1)N1CCN(S(=O)(=O)N2CCCCC2)CC1` showed a cytotoxicity of 0.2%.
Work on `c1ccc(-c2nnc(-c3ccccn3)nn2)nc1` yielded a cytotoxicity of 6.6%.
`CC(C)CCNc1nc2c(c(=O)n(Cc3cccc(F)c3)c(=O)n2C)n1C` showed a cytotoxicity of 35.2%.
For `CCCCN(CCCC)S(=O)(=O)c1ccc(C(=O)Nc2nnc(CSC)o2)cc1`, the cytotoxicity was 73.1% (active).
Molecule `Cc1ccc2occ(CN3CCN(c4ccccc4)CC3)c(=O)c2c1` has a cytotoxicity of -17%.
Molecule `CCC(C)(C)n1nnnc1C(c1cc2ccc(C)cc2[nH]c1=O)N(Cc1cccnc1)Cc1ccco1` (configuration not stated) has a cytotoxicity of 23.4%.
Molecule `Cc1cc(C)c2cc3c(ccn3C3OC[C@H](O)[C@H](O)[C@H]3O)cc2n1` (some centres not stated) has a cytotoxicity of -2.7%.
Work on `Cc1noc(C)c1COC(=O)c1ccc2c(c1)OCO2` yielded a cytotoxicity of -8.9%.
For `Cc1ccc(CNC(=O)c2cc3c(=O)n4ccccc4nc3n(Cc3ccco3)c2=N)cc1`, the cytotoxicity was 104% (active).
With `N#CC1=C(N)Oc2c(ccc3cccnc23)C1c1cccnc1` (configuration not stated) the cytotoxicity was 62.4% (active).
In the case of `CCCn1c(SCC#N)nc2c(c1=O)C1(CCCC1)Cc1ccccc1-2`, the cytotoxicity is reported as 47.8%.
`Clc1ccccc1Cn1nnc2c(Nc3ccccc3)ncnc21` gave a cytotoxicity of -6.8%.
`COc1cccc(-c2nc(CS(=O)CC(=O)NC3CC3)c(C)o2)c1` (configuration not stated) gave a cytotoxicity of -3%.
With `CCOC(=O)c1[nH]c(C)c(C(=O)Nc2ccc(F)cc2)c1C` the cytotoxicity was -4.5%.
`CC1=CC(C)(C)N2C(=O)C3(C(C#N)=C(N)Oc4cc(C)oc(=O)c43)c3cccc1c32` (configuration not stated) showed a cytotoxicity of 1.3%.
In the case of `CCOC(=O)CS(=O)(=O)c1nc(-c2ccccc2)cc(C(F)(F)F)n1`, the cytotoxicity is reported as 27.1%.
With `Cc1nc(SCC#N)c2c3c(sc2n1)CCC3` the cytotoxicity was -19%.
For `CCSc1nnc(NC(=O)C(Cc2ccccc2)n2cccc2)s1` (configuration not stated), the cytotoxicity was -8.7%.
In the case of `O=C(NC1CCS(=O)(=O)C1)c1ccccc1C(=O)c1ccccc1` (configuration not stated), the cytotoxicity is reported as -4.3%.
For `CC(c1ccccc1)N1CNc2c(c(=O)n(C)c(=O)n2C)C1` (configuration not stated), the cytotoxicity was -8.9%.
Molecule `Cc1ccc(NC(=O)c2cnn(-c3ccccc3)c2NC(=O)c2ccco2)cc1C` has a cytotoxicity of 1.7%.
Molecule `CN1CCN(c2nc(-c3ccccc3)nc3c2oc2ccccc23)CC1` has a cytotoxicity of -10%.
In the case of `CC(=O)c1sc(Nc2nc3ccc(F)cc3s2)nc1C`, the cytotoxicity is reported as 58.8% (active).
For `COc1ccc(CNC(=O)C2COc3ccccc3O2)c(OC)c1` (configuration not stated), the cytotoxicity was -4.4%.
For `CCOc1cccc(-n2nnnc2-c2ccc(OC)cc2)c1`, the cytotoxicity was 56.8% (active).
For `COc1cccc(OC)c1-c1nn2c(-c3cc(-c4ccccc4)n[nH]3)nnc2s1`, the cytotoxicity was 68.9% (active).
`COC(=O)c1ccccc1NC(=O)c1ccc(COc2ccccc2)o1` showed a cytotoxicity of -7.8%.
Work on `CCOc1ccc(C(=O)NCC2CCCO2)cc1` (configuration not stated) yielded a cytotoxicity of 1.4%.
`CCCOc1ccc(C(=O)NCCC(=O)NCCCC(=O)OCC)cc1` gave a cytotoxicity of 1.7%.
Work on `Cc1ccc(C(=O)Nc2ncc(Cc3ccccc3)s2)o1` yielded a cytotoxicity of 31.4%.
Molecule `COCCn1c(N)c(C(=O)NCC2CCCO2)c2nc3ccccc3nc21` (configuration not stated) has a cytotoxicity of 11.4%.
`COc1ccc(N2CCN(C(=O)c3ccc(CS(=O)(=O)c4ccc(OC)cc4)o3)CC2)cc1` gave a cytotoxicity of -11.6%.
Molecule `CNC(=O)NC(=O)CSc1cccc(C(F)(F)F)c1` has a cytotoxicity of -6.3%.
`O=C1c2oc3ccc(F)cc3c(=O)c2C(c2ccccc2)N1CC1CCCO1` (configuration not stated) gave a cytotoxicity of -14.4%.
Work on `Cc1cccc(NC(=O)C2CCN(S(=O)(=O)c3c(C)nn(C)c3C)CC2)n1` yielded a cytotoxicity of 1.6%.
`CCOC(=O)CC(=O)CSc1nc(N)c(C#N)c(-c2ccc(F)cc2)c1C#N` showed a cytotoxicity of 5.6%.
In the case of `COc1cc(C2C(C(=O)c3ccc(C)o3)=C(O)C(=O)N2c2cc(C)on2)ccc1O` (configuration not stated), the cytotoxicity is reported as -0.7%.
In the case of `O=C(O)CSc1cccc2cccnc12`, the cytotoxicity is reported as -7.9%.
Molecule `O=C(Cc1ccc(Cl)cc1)Nc1ccccc1CO` has a cytotoxicity of -8.9%.
`O=C(NCc1cccnc1)C1c2ccccc2C(=O)N1Cc1ccco1` (configuration not stated) showed a cytotoxicity of -4.7%.
`Cc1cccc2cc(COC(=O)c3cccnc3)c(=O)[nH]c12` gave a cytotoxicity of 8.9%.
`Cc1cccc(Nc2nc(NC(C)C)nc(Oc3ccc(=O)n(C)n3)n2)c1` showed a cytotoxicity of -11.3%.
Work on `Cc1cc(C)n(C(=O)CNC(=O)COc2ccccc2)n1` yielded a cytotoxicity of -2.7%.
`COc1ccccc1-c1cc(C(F)(F)F)nc(S(=O)(=O)CCCC(=O)NC(C)C)n1` gave a cytotoxicity of 28%.
For `C=CS(=O)(=O)c1ccc(Oc2ccc(S(=O)(=O)C=C)cc2)cc1`, the cytotoxicity was 93.9% (active).
For `CCN1CCN(c2ncc3c(n2)CC(c2cc(OC)c(OC)c(OC)c2)CC3=O)CC1` (configuration not stated), the cytotoxicity was 58.9% (active).
For `CCCSC1=C(C#N)C(c2ccccc2C)CC(=O)N1` (configuration not stated), the cytotoxicity was 10.1%.
Molecule `CCCOc1ccc(C2C(=O)N(C3CCCCC3)CC(=O)N2CCC)cc1OC` (configuration not stated) has a cytotoxicity of -24.3%.
In the case of `Cc1cc(C(=O)COC(=O)C2=COCCO2)c(C)n1-c1ccc2c(c1)OCO2`, the cytotoxicity is reported as -7.4%.
In the case of `CC(=O)/C=C(/C)NC(Cc1c[nH]c2ccccc12)C(=O)O` (configuration not stated), the cytotoxicity is reported as 2.1%.
`Cc1nc2ccccn2c(=O)c1CCN1CCC(C(=O)c2ccc(F)cc2)CC1` gave a cytotoxicity of -14.3%.
In the case of `C=CCOc1nc2c(c(=O)n(C)c(=O)n2C)n1Cc1ccc(Cl)cc1`, the cytotoxicity is reported as 59.6% (active).
